{"source": "PubChem BioAssay AID1211", "about": "(NMMLSC, 2008)", "molecular_target": "Estrogen receptor (Homo sapiens) (UniProt P03372)", "sequence (P03372 whole entry, looked up)": "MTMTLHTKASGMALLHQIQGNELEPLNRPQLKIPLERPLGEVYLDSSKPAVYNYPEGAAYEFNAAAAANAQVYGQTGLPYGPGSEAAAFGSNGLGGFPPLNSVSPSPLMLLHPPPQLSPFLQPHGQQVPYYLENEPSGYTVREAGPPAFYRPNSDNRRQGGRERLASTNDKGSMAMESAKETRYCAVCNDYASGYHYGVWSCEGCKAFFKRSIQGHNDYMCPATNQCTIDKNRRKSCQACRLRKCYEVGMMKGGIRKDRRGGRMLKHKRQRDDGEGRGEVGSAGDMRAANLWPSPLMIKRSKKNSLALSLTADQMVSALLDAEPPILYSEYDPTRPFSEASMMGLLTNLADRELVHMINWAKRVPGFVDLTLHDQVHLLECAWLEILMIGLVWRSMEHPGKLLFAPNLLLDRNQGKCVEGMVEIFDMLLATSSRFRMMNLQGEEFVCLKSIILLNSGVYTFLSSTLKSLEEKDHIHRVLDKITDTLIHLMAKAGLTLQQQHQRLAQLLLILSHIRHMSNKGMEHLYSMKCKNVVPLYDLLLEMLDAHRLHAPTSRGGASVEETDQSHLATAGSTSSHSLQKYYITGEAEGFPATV", "assay": "displacement of fluorescent estrogen from ERalpha – cell-based, Cos7 ERalpha-GFP, flow cytometry, primary screen (AID 1211);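 also: 0% = DMSO vehicle wells and 100% = no E2-Alexa633 signal left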", "settings": "fluorescent ligand competition, stronger effect = higher value", "note": "Active and inactive are the calls of the source. No rule for the calls is given here.", "data": [{"smiles": "c1ccc(Cc2nnc3sc(-c4ccco4)nn23)cc1", "values": [{"measurement": "inhibition of ligand binding", "setting": "at 10 µM", "value": "34% (inactive)"}, {"measurement": "inhibition of ligand binding", "setting": "binding inhibition, at 0.1 µM", "value": 12, "unit": "%"}]}, {"smiles": "CNc1nnc(-c2cc3cc(Cl)ccc3oc2=O)s1", "values": [{"measurement": "inhibition of ligand binding", "setting": "at 10 µM", "value": "29% (inactive)"}, {"measurement": "inhibition of ligand binding", "setting": "binding inhibition, at 0.1 µM", "value": 58, "unit": "%"}]}, {"smiles": "CC(=O)c1ccc(NC(=S)N2CCCC(CO)C2)cc1", "note": "(stereo not given)", "values": [{"measurement": "inhibition of ligand binding", "setting": "at 10 µM", "value": "13% (inactive)"}, {"measurement": "inhibition of ligand binding", "setting": "binding inhibition, at 0.1 µM", "value": 1, "unit": "%"}]}, {"smiles": "CCOc1ccccc1N1CSC2=C(C#N)C(c3c(OC)ccc4ccccc34)CC(=O)N2C1", "note": "(stereo not given)", "values": [{"measurement": "inhibition of ligand binding", "setting": "at 10 µM", "value": "19% (inactive)"}, {"measurement": "inhibition of ligand binding", "setting": "binding inhibition, at 0.1 µM", "value": 17, "unit": "%"}]}, {"smiles": "O=C(Cc1ccc(S(=O)(=O)N2CCOCC2)s1)Nc1nc2c(s1)CCCC2", "values": [{"measurement": "inhibition of ligand binding", "setting": "at 10 µM", "value": "46% (inactive)"}, {"measurement": "inhibition of ligand binding", "setting": "binding inhibition, at 0.1 µM", "value": 32, "unit": "%"}]}, {"smiles": "CCCCNS(=O)(=O)c1ccc(NC(=O)C(Sc2ccccc2)c2ccccc2)cc1", "note": "(stereo not given)", "values": [{"measurement": "inhibition of ligand binding", "setting": "at 10 µM", "value": "25% (inactive)"}, {"measurement": "inhibition of ligand binding", "setting": "binding inhibition, at 0.1 µM", "value": 21, "unit": "%"}]}, {"smiles": "CCN(CC)c1ccc(-c2nn3c(-c4ccccc4OC)nnc3s2)cc1", "values": [{"measurement": "inhibition of ligand binding", "setting": "at 10 µM", "value": "40% (inactive)"}, {"measurement": "inhibition of ligand binding", "setting": "binding inhibition, at 0.1 µM", "value": 25, "unit": "%"}]}, {"smiles": "Cc1ccc(-n2c(=O)c(C#N)cc3c(=O)n4cccc(C)c4nc32)cc1", "values": [{"measurement": "inhibition of ligand binding", "setting": "at 10 µM", "value": "53% (inactive)"}, {"measurement": "inhibition of ligand binding", "setting": "binding inhibition, at 0.1 µM", "value": 32, "unit": "%"}]}, {"smiles": "Cc1ccc(Cn2c(NC(=O)c3ccco3)nc3ccccc32)cc1", "values": [{"measurement": "inhibition of ligand binding", "setting": "at 10 µM", "value": "29% (inactive)"}, {"measurement": "inhibition of ligand binding", "setting": "binding inhibition, at 0.1 µM", "value": 11, "unit": "%"}]}, {"smiles": "COc1ccc(C2Nc3ccccc3C(=O)N2c2ccccc2)cc1CSc1ccccn1", "note": "(stereo not given)", "values": [{"measurement": "inhibition of ligand binding", "setting": "at 10 µM", "value": "44% (inactive)"}, {"measurement": "inhibition of ligand binding", "setting": "binding inhibition, at 0.1 µM", "value": 17, "unit": "%"}]}, {"smiles": "O=C(Cc1cccs1)Nc1ccccn1", "values": [{"measurement": "inhibition of ligand binding", "setting": "at 10 µM", "value": "0% (inactive)"}, {"measurement": "inhibition of ligand binding", "setting": "binding inhibition, at 0.1 µM", "value": 16, "unit": "%"}]}, {"smiles": "COc1cc2c(cc1O)C(Cc1ccc(O)cc1)NCC2", "note": "(stereo not given)", "values": [{"measurement": "inhibition of ligand binding", "setting": "at 10 µM", "value": "34% (inactive)"}, {"measurement": "inhibition of ligand binding", "setting": "binding inhibition, at 0.1 µM", "value": 8, "unit": "%"}]}, {"smiles": "COC(=O)c1ccccc1NC(=O)c1noc2c1CCC2", "values": [{"measurement": "inhibition of ligand binding", "setting": "at 10 µM", "value": "25% (inactive)"}, {"measurement": "inhibition of ligand binding", "setting": "binding inhibition, at 0.1 µM", "value": 21, "unit": "%"}]}, {"smiles": "O=C(Nc1ccc(N2CCCC2)cc1)C(c1ccccc1)c1ccccc1", "values": [{"measurement": "inhibition of ligand binding", "setting": "at 10 µM", "value": "63% (inactive)"}, {"measurement": "inhibition of ligand binding", "setting": "binding inhibition, at 0.1 µM", "value": 7, "unit": "%"}]}, {"smiles": "O=c1cc(-c2ccc(O)c(O)c2)oc2c(C3O[C@H](CO)[C@@H](O)[C@H](O)[C@H]3O)c(O)cc(O)c12", "note": "(stereo not given in full)", "values": [{"measurement": "inhibition of ligand binding", "setting": "at 10 µM", "value": "28% (inactive)"}, {"measurement": "inhibition of ligand binding", "setting": "binding inhibition, at 0.1 µM", "value": 27, "unit": "%"}]}]}
